High-throughput results from PubChem BioAssay.
Compounds with a hit are over-represented: about 19% of the library has one in this group of screens.
IL1B secr inh: inflammasome signaling inhibition, IL-1 beta readout | AID 743279 | 360,000 compounds, 4.7% hits | THP-1 LPS/ATP IL-1B secretion, AlphaLISA, 16 h; hits give low values | activity change, % at 57.5 µM; in the data active means activity change below about -50%; inconclusive means mostly about -30% to -49%
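THP-1 cells pretreated 1 hr with compounds (up to 57.5 uM final), then stimulated with LPS (250 ng/mL final) plus ATP (1.25 mM final); secreted IL-1B measured by AlphaLISA after 16 hr, decreased signal indicating inhibition.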
ELG1 repair inh: ELG1-dependent DNA repair inhibition; 330,000 compounds, 2.3% hits; Potency, µM (doses to about 46.1 µM), for inactives: at the top dose activity change, negative = inhibition, actives largely listed as inhibitors; HEK293T ELG1-luciferase reporter, luminescence, 16 h; DNA damage induced by 5-fluorouridine; AID 504467; further: potency means the concentration at half of the fitted maximal effect; nearly all actives have a fitted effect of over 55% in size
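5-Fluorouridine DNA damage + compound/DMSO, 2,000 cells/well, 16 h, 37 °C/5% CO2. ONE-Glo, 30 min RT, luminescence. Readout = decrease in reporter signal.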
TDP1 cell noCPT: qHTS for Inhibitors of human tyrosyl-DNA phosphodiesterase 1 (TDP1): qHTS in cells in absence of CPT; DT40 Tdp1-/- hTDP1 cells, no CPT, ATP luminescence, 48 h; Potency, µM (top dose mostly 46.2 µM), inactives show at the top dose activity change, negative = growth inhibition, actives largely listed as inhibitors; 420,000 compounds, 15% hits; AID 686978, 2013; further: potency means the concentration at half of the fitted maximal effect; nearly all actives have a fitted effect of over 55% in size
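Compound effects on proliferation are scored in DT40 Tdp1-/-;hTDP1 cells in the absence of CPT. ATP levels (CellTiter-Glo luminescence) are recorded after a ≥48 hr, 37 °C incubation.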
TDP1 cell CPT: growth inhibition of DT40 Tdp1-/-;hTDP1 cells with camptothecin (screen for TDP1 inhibitors). AID 686979. Potency, µM (top dose mostly 46.2 µM), for inactives: at the highest dose activity change, negative = growth inhibition, usual class: inhibitors. 420,000 compounds, 12% hits. chicken DT40 Tdp1-/-;hTDP1 cells + 20 nM CPT, ATP luminescence, 48 h; further: potency means the concentration at half of the fitted maximal effect; nearly all actives have a fitted effect of over 55% in size
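Cell growth measured by CellTiter-Glo luminescence after a minimum 48 h, 37 C compound exposure with 20 nM CPT in Tdp1-knockout DT40 cells stably expressing hTDP1, seeded 400/well; qHTS titration format.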
HT1080 IDH1KD tx: HT-1080 IDH1 knockdown cell toxicity (counter line); 360,000 compounds, 2% hits; Potency, µM (highest dose often 46.1 µM), inactives show at the top dose activity, negative = toxicity, hits mostly cytotoxic; HT-1080 IDH1 knockdown viability, ATP luminescence, 48 h; AID 686971;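 further: potency means the concentration at half of the fitted maximal effect; 0% = DMSO wells and -100% = cell-free medium wells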
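Assay cells: HT-1080 with IDH1 knockdown, 750 per well, RPMI/5% FBS. Exposure: 48 h at 37 °C following 2 h pre-incubation. Read: CellTiter-Glo luminescence; fitted concentration-response, curve class assigned.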
HT1080-NT tox: kills 2HG-producing HT-1080-NT fibrosarcoma cells; HT-1080-NT fibrosarcoma viability, CellTiter-Glo ATP luminescence, 48 h; AID 686970; Potency, µM (top dose mostly 46.1 µM), without a hit: top-dose activity, negative = less viability, usual class: cytotoxic; 360,000 compounds, 1.6% hits;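 further: NT is the 2HG producing partner of a matched IDH1 knockdown line; potency means the concentration at half of the fitted maximal effect; 0% = DMSO-treated cells and -100% = media-only wells without cells; nearly all actives have a fitted effect of over 55% in size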
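750 cells/well, RPMI + 5% FBS; 2 h settle, compound pin-transfer, 48 h at 37 degrees C. CellTiter-Glo 10 min RT, luminescence. Normalized to DMSO and media-only wells.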
* hit, by the source's call; ? = inconclusive; · = no result given. Unless noted, the call rests on the fitted dose curve; in most records, active means well fitted curve in the direction sought with a large enough effect; inconclusive means small, poorly fitted or top-dose-only effect, or another doubt; inactive means no such curve, though single readings can be large; an effect the other way counts as inactive or inconclusive. Unless noted, on the % scale 0 is the no-effect control and ±100 the full control effect.

SMILES	IL1B secr inh	ELG1 repair inh	TDP1 cell noCPT	TDP1 cell CPT	HT1080 IDH1KD tx	HT1080-NT tox
CCc1ccc(NS(=O)(=O)c2c(C(=O)N3CCOCC3)c(C)n(C)c2C)cc1	11	24%	6%	-3%	5%	11%
Cc1cccc(N(CC(=O)Nc2cccnc2)S(C)(=O)=O)c1	1	1%	0%	-2%	-3%	9%
COc1ccc(OC)c(CNC(=O)C2CCN(c3nc4ccccc4nc3C(F)(F)F)CC2)c1	·	·	1%	-11%	·	·
COCCNC(=O)Cn1cnc2ccc(S(=O)(=O)N3CCC(C)CC3)cc2c1=O	27	14%	-7%	-4%	18%	9%
COc1ccc(Cl)cc1S(=O)(=O)NCc1ccc2c(c1)CCN2C(=O)c1cccc(C)c1	·	·	4.6µM*	3.3µM*	·	·
O=C(C1CC(=O)N(C2CCCCC2)C1)N1CCN(c2cccc(C(F)(F)F)c2)CC1 (stereo not given)	-5	1%	?	16µM*	-3%	-3%
C=C1C(=O)[C@]23C[C@H]1CC[C@H]2[C@]1(C)[C@@H](OC(C)=O)CC[C@@](C)(C(=O)OC)[C@H]1C[C@@H]3OC(C)=O	-116*	·	0.92µM*	0.58µM*	2.6µM*	3.7µM*
COc1ccc(-c2ccc3c(c2)C2CC3CCN2C(=O)OCc2ccccc2)cc1 (stereo not given)	29	·	?	16µM*	-27%	-11%
COc1ccccc1NC(=O)CSc1nc2ccccc2c2nc(-c3ccccc3)nn12	·	·	-1%	-10%	·	·
CC(=O)Nc1cccc(-c2ccnc3c2CC(C)(C(=O)NCCC(F)(F)F)O3)c1 (stereo not given)	80	·	4.1µM*	3.7µM*	?	?
Cc1cccc(C)c1NC(=O)CN(C)CC(=O)Nc1sc2c(c1C(N)=O)CCC2	-14	7.3µM*	?	?	5%	2%
Cc1nc(Nc2nc3ccccc3o2)nc2c1CCC2	-22	?	21µM*	?	-15%	-1%
C=CC[n+]1ccnc2ccccc21	·	·	?	5µM*	·	·
Cc1ccc(C)c(CNC(=O)c2ccc3c(c2)nc2n3CCC(C)C2)c1 (stereo not given)	·	·	21µM*	?	·	·
CC1(C(=O)NC2CCCC2)CCN1C(=O)Cc1ccc(-c2ccccc2)cc1 (stereo not given)	-12	·	23µM*	16µM*	?	?
CCOC(=O)C1CCN(CC(=O)c2c(C)n(C)c3ccc(OC)cc23)CC1	-4	1%	0%	-2%	-6%	0%
CC(=O)CCc1ccc(OCC(=O)Nc2cccc(S(=O)(=O)N(C)c3ccccc3)c2)cc1	-8	?	?	-8%	-6%	-20%
COc1ccccc1NC(=O)c1cc[n+](C)cc1	19	0%	-2%	0%	5%	3%
CCN(CC)S(=O)(=O)c1cccc(NC(=O)COc2ncnc3sccc23)c1	18	-19%	16µM*	?	-16%	-10%
CC(CN1CCCC1)OC(=O)c1ccc(Br)cc1 (stereo not given)	6	12%	?	9%	0%	24%
CCCc1n(CC)c2ccccc2[n+]1CC(O)COC1CCCCC1 (stereo not given)	5	3.3µM*	4.1µM*	5.2µM*	2%	-19%
CC(Nc1ccccc1N1CCCCC1)C(=O)N1CCc2ccccc21 (stereo not given)	-22	?	16µM*	?	-9%	16%
CC(C)(C)OC(=O)N1CCC(c2c(C(=O)N3CCN(C(=O)c4ccco4)CC3)cnn2-c2ccccc2)CC1	·	·	-8%	-14%	·	·
Cc1cc(C)c(NS(=O)(=O)c2ccc(NC(=O)CCC(=O)O)cc2)c(C)c1	-9	-9%	0%	6%	?	30%
COc1ccc(NC(=O)c2cc(C3CCCCN3S(=O)(=O)Cc3ccccc3)on2)cn1 (stereo not given)	-5	·	?	-27%	-5%	6%
CC(=O)NCCNc1nc(-c2ccc3c(c2)OCO3)nc2ccccc12	·	·	-9%	8%	·	·
COc1ccc(-c2ccc(C(=O)Nc3cccc(C(C)=O)c3)c3occc23)c(C)c1	11	·	8.2µM*	12µM*	?	-22%
O=C(Nc1cccc(NC(=O)c2c(F)cccc2F)n1)c1c(F)cccc1F	-17	?	?	-9%	3%	19%
